Screening results from PubChem BioAssay.
eIF4E-4G inh = eIF4E–eIF4G protein interaction inhibitors, primary screen, biochemical, uHTS, TR-FRET, eIF4GI fragment; Eukaryotic translation initiation factor 4E (Mus musculus) + Eukaryotic translation …; TR-FRET eIF4E-eIF4GI(517-606) binding, 2 h; inhibition, % at 21.7 µM; 220,000 tested, 0.37% active;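 active = inhibition above about 30%, limit read from the data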
Mcl-1 Bim block = inhibitors of Bim peptide binding to Mcl-1, primary screen, biochemical, bead-based flow cytometry, multiplex; Induced myeloid leukemia cell differentiation protein Mcl-1 (Homo sapiens), Q07820; Bim peptide-Mcl-1 binding; inhibition, % at 10 µM; 190,000 tested, 0.1% active; AID 1009, 2008; in the data active = inhibition above about 40%
Pf gametocyte = late stage P. falciparum gametocyte viability inhibitors, primary screen, ATP luminescence, HTS; AID 743093, 2013; inhibition, % at 10.9 µM; P. falciparum stage V gametocytes, 24 h; 150,000 tested, 0.065% active;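 active = inhibition above the mean plus 3 SD of compounds within the control limits, set per campaign, cut at about 38% in these data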
Mcl1 Noxa PPI = Mcl-1/Noxa binding inhibitors, primary screen, biochemical, TR-FRET, 1536-well. TR-FRET Mcl-1/Noxa peptide binding, 2 h. inhibition, % at 21.7 µM. Induced myeloid leukemia cell differentiation protein Mcl-1 (Homo sapiens), Q07820. 220,000 tested, 1.5% active;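 active = compounds that cut the protein-peptide binding signal by more than 50% relative to plate controls in a single-dose test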;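 note: His-tagged Mcl-1 with rhodamine Noxa BH3 peptide and terbium anti-His antibody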
14-3-3 Bad inh = inhibitors of 14-3-3 zeta/Bad binding, primary screen, biochemical, TR-FRET, bovine 14-3-3 zeta; 14-3-3 protein zeta/delta (Bos taurus), P63103; TR-FRET 14-3-3zeta/Dy647-pBad peptide displacement, 1 h; inhibition, % at 21.7 µM; 220,000 tested, 0.71% active; AID 781, 2007;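 active = inhibition above about 70%, limit read from the data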
Mcl1-Bid inh = Mcl-1/Bid binding inhibitors, primary screen, biochemical, TR-FRET, 1536-well | Induced myeloid leukemia cell differentiation protein Mcl-1 (Homo sapiens), Q07820 | TR-FRET Mcl-1/Bid-Dy647 peptide binding | inhibition, % at 21.7 µM | 220,000 tested, 0.97% active | AID 1021, 2008;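 active = compounds that cut the binding signal by more than half at the single screening dose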;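 note: His-tagged Mcl-1 with europium anti-His antibody binding Bid BH3 peptide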
Hits are given with their value; [ ] = another dose, or the depositor's remark. Hits are enriched below; roughly 2.7% of the tested compounds scored in any of these assays.

`S=c1[nH]nc(-c2cc(-c3ccccc3)n[nH]2)n1/N=C/c1ccc(Br)s1` gave eIF4E-4G inh inactive, Pf gametocyte inactive, Mcl1 Noxa PPI 70, 14-3-3 Bad inh inactive and Mcl1-Bid inh inactive.
For Cc1cccc(-c2n[nH]c(=S)n2C)c1 the results were eIF4E-4G inh inactive, Mcl-1 Bim block inactive, Pf gametocyte inactive, Mcl1 Noxa PPI inactive, 14-3-3 Bad inh inactive and Mcl1-Bid inh inactive.
`O=C1C=C(c2ccc3c(c2)OCO3)C[C@@H](c2ccc(Cl)cc2)C1` gave Pf gametocyte inactive.
For O=C(N/N=C/c1ccc2c(c1)OCO2)c1sc2cccc(Cl)c2c1Cl the results were eIF4E-4G inh inactive, Mcl-1 Bim block inactive, Pf gametocyte inactive, Mcl1 Noxa PPI inactive, 14-3-3 Bad inh inactive and Mcl1-Bid inh inactive.
`CC(C)CN(C(=O)COC(=O)c1cc2c(s1)CCC2)C1CCS(=O)(=O)C1` (configuration not stated) gave eIF4E-4G inh inactive, Mcl-1 Bim block inactive, Pf gametocyte inactive, Mcl1 Noxa PPI 55, 14-3-3 Bad inh inactive and Mcl1-Bid inh inactive.
Screening C/C(=N\NC(=O)COc1ccc(C(C)(C)C)cc1)c1ccc(OC(F)F)cc1 returned eIF4E-4G inh inactive, Mcl-1 Bim block inactive, Pf gametocyte inactive, Mcl1 Noxa PPI inactive, 14-3-3 Bad inh inactive and Mcl1-Bid inh inactive.
For Cc1cc(C)c(S(=O)(=O)ON2C(=O)c3ccccc3C2=O)cc1C the results were eIF4E-4G inh inactive, Mcl-1 Bim block inactive, Mcl1 Noxa PPI 72, 14-3-3 Bad inh inactive and Mcl1-Bid inh inactive.
CC1CCN(Cc2c(O)ccc3c(=O)c(-c4nc5ccccc5s4)c(N)oc23)CC1 was read as eIF4E-4G inh inactive, Mcl-1 Bim block inactive, Pf gametocyte inactive, Mcl1 Noxa PPI 53, 14-3-3 Bad inh inactive and Mcl1-Bid inh inactive.
Screening Cc1cc(C(=O)OC(C(=O)Nc2ccc(C)c(Cl)c2)c2ccccc2)c(C)o1 (configuration not stated) returned eIF4E-4G inh inactive, Mcl-1 Bim block inactive, Pf gametocyte inactive, Mcl1 Noxa PPI inactive, 14-3-3 Bad inh inactive and Mcl1-Bid inh inactive.
`CCS(=O)(=O)Nc1ccccc1C(N)=O` gave eIF4E-4G inh inactive, Mcl-1 Bim block inactive, Mcl1 Noxa PPI inactive, 14-3-3 Bad inh inactive and Mcl1-Bid inh inactive.
`CCn1cc(C(=O)N2CCN(c3ccc(C(C)=O)cc3)CC2)c2cc(OC)c(OC)cc2c1=O` gave eIF4E-4G inh inactive, Mcl-1 Bim block inactive, Pf gametocyte inactive, Mcl1 Noxa PPI inactive, 14-3-3 Bad inh inactive and Mcl1-Bid inh inactive.
Cc1ccc(-c2nc(N)s[n+]2-c2ccccc2)cc1 was read as eIF4E-4G inh inactive, Mcl-1 Bim block inactive, Pf gametocyte inactive, Mcl1 Noxa PPI inactive, 14-3-3 Bad inh inactive and Mcl1-Bid inh inactive.
COc1ccc(C2CC23N=C(c2ccccc2)OC3=O)cc1 (configuration not stated) was read as eIF4E-4G inh inactive, Mcl-1 Bim block inactive, Pf gametocyte inactive, Mcl1 Noxa PPI inactive, 14-3-3 Bad inh inactive and Mcl1-Bid inh inactive.
Screening Cc1cc(C)n(CCc2nc(-c3ccco3)cs2)n1 returned eIF4E-4G inh inactive, Mcl-1 Bim block inactive, Mcl1 Noxa PPI 52.7, 14-3-3 Bad inh inactive and Mcl1-Bid inh inactive.
`CCOC(=O)N1CCN(C(=O)c2ccc(CS(=O)(=O)c3ccccc3OC)o2)CC1` gave eIF4E-4G inh inactive, Mcl-1 Bim block inactive, Pf gametocyte inactive, Mcl1 Noxa PPI 59, 14-3-3 Bad inh inactive and Mcl1-Bid inh inactive.
For Cc1ccc(-n2c(CNC(=O)c3cccs3)nnc2SCC(=O)NO)cc1 the results were eIF4E-4G inh inactive, Mcl-1 Bim block inactive, Pf gametocyte inactive, Mcl1 Noxa PPI inactive, 14-3-3 Bad inh inactive and Mcl1-Bid inh inactive.
`Cc1ccccc1NC(=O)CN1C(=O)N/C(=C\c2ccc(N3CCOCC3)c(F)c2)C1=O` gave eIF4E-4G inh inactive, Mcl-1 Bim block inactive, Pf gametocyte inactive, Mcl1 Noxa PPI inactive, 14-3-3 Bad inh inactive and Mcl1-Bid inh inactive.
